Records with an inconclusive call do not appear. Entries that show only a call come without a potency. Calls of active or inactive are those of the source. Unless noted, calls come from the whole dose curve; as a rule, active = well fitted curve in the direction sought with a large enough effect; inconclusive = small, poorly fitted or top-dose-only effect, or another doubt; inactive = no such curve, though single readings can be large; an effect the other way counts as inactive or inconclusive.

These results are taken from PubChem BioAssay (NCATS).

Experiment [1] deals with ATP-dependent 6-phosphofructokinase (Trypanosoma brucei brucei) (UniProt O15648). As to the kind of experiment: qHTS Assay to Find Inhibitors of T. brucei phosphofructokinase: hit validation (AID 492961).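 Note: luminescence reports ADP formed as PFK phosphorylates fructose-6-phosphate with ATP.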 The settings on record: T. brucei PFK, ADP-Glo luminescence; series mostly up to 51.4 µM. The procedure, abridged: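 In this biochemical qHTS validation, titrated compounds were tested against 1.25 nM PFK with 0.1 mM ATP and 0.5 mM F6P. Percent activity came from controls lacking or containing enzyme.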

Experiment [2] deals with Ubiquitin carboxyl-terminal hydrolase 1 (Homo sapiens) (UniProt O94782). As to the kind of experiment: Inhibitors of USP1/UAF1: Pilot qHTS (AID 504865). Note: nearly all actives have a fitted effect of over 35% in size. Note: potency is the fitted concentration of half-maximal effect. The following applies: purified USP1/UAF1, Ub-rhodamine cleavage fluorescence; series mostly up to 114 µM. The procedure, abridged:
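Enzyme-free wells gave the negative control, while test wells held 1nM USP1/UAF1 preincubated with compound for 15 min at room temperature. Ub-Rho at 150nM final started the reaction, and fluorescence at 480/540 nm was recorded kinetically.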
(Quantitative high-throughput screening tests each substance at several concentrations.)

In experiment [3] the target is Estrogen receptor (Homo sapiens) (UniProt P03372). As to the kind of experiment: qHTS assay for small molecule antagonists of estrogen receptor alpha signaling (AID 588513; active = well fitted curve in the direction sought with a large enough effect in the signal ratio, with a control signal flat, not every such curve was filed as active; the % refers to the signal ratio). The settings on record: ER-alpha-UAS-bla HEK293, beta-lactamase ratio, antagonist mode; series mostly up to 76.9 µM. Put shortly: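 Antagonist-mode qHTS in ER-alpha-UAS-bla HEK 293 cells: compound titration, 0.5nM estradiol for 18 h, CCF4 fluorescence, Hill-derived IC50.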
Chain of Estrogen receptor (Homo sapiens) (P03372 whole entry, looked up): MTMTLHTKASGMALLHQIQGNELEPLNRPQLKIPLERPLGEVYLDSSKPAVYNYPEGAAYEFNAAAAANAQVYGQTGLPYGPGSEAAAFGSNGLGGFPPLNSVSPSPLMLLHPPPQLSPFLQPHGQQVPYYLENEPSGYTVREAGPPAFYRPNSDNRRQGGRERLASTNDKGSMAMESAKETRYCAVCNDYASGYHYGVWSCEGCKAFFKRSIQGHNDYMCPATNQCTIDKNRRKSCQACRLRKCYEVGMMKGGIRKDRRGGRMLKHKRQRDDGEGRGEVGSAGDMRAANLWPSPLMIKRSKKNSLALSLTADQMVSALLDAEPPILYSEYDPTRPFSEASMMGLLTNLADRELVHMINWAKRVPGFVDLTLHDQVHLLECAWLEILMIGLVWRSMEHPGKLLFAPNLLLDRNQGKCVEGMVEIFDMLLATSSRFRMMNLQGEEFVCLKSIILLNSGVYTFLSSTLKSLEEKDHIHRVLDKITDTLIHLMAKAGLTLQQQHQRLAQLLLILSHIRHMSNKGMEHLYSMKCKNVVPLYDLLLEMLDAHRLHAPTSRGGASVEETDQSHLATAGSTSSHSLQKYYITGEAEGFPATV

Chain of ATP-dependent 6-phosphofructokinase (Trypanosoma brucei brucei) (O15648 whole entry, looked up): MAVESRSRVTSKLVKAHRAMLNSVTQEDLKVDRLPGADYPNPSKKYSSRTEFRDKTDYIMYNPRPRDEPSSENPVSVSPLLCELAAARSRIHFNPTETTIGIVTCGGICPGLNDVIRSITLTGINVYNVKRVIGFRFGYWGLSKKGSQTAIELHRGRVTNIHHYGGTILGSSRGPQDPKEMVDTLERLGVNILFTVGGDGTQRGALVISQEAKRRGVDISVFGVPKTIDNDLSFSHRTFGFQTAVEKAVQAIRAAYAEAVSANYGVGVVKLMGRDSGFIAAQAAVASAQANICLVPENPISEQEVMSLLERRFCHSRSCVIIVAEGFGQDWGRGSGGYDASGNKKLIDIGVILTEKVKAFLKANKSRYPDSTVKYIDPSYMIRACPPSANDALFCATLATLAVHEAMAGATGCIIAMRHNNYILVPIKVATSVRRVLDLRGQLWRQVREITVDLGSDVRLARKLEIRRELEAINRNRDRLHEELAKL
Chain of Ubiquitin carboxyl-terminal hydrolase 1 (Homo sapiens) (O94782 whole entry, looked up): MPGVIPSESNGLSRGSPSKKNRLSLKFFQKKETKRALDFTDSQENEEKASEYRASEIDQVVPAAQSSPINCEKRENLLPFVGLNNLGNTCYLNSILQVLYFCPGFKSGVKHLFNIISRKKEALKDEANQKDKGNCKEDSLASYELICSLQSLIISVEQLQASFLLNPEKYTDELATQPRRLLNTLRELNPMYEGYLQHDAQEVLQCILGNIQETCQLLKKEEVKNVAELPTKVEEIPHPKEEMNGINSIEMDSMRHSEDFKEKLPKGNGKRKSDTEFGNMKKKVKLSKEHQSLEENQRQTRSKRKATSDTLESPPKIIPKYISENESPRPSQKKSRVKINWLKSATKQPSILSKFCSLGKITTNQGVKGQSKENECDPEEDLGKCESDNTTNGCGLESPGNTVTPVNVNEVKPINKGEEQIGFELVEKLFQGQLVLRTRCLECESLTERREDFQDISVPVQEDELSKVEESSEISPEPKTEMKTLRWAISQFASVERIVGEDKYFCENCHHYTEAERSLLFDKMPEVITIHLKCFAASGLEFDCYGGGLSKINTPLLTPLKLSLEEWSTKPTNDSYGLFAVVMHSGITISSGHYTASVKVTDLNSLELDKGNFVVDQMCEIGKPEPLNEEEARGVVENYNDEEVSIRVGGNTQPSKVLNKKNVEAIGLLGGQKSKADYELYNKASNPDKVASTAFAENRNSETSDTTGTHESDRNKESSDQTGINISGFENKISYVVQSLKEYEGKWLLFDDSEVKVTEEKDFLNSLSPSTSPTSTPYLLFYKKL

Turning to `CC1(C)S[C@@H]2[C@H](NC(=O)[C@@H](NC(=O)N3CCNC3=O)c3ccccc3)C(=O)N2[C@H]1C(=O)O`, the Potency result in experiment [1] and in experiment [2] was “inactive” throughout.
On to `CCCCCCCCCCCCCCCC(=O)OCC(COC(=O)CCCCCCCCCCCCCCC)OC(=O)CCCCCCCCCCCCCCC`, for which the Potency entry in experiment [1] and in experiment [2] was “inactive” each time.
As for `C[C@@H]1CCC2[C@@H](C)[C@@H](O)O[C@@H]3O[C@@]4(C)CC[C@@H]1[C@@]23OO4` (some centres undefined), the Potency result in experiment [1] and in experiment [2] was “inactive” each time.
Take `CC1=CCC(C(C)(C)O)CC1` (centres undefined): the Potency entry in experiment [1] and in experiment [2] was “inactive” in each case. In addition, the outcome in experiment [3] was inactive.
Turning to `CC(C)(C)C(=O)OCOC(=O)[C@@H]1N2C(=O)[C@@H](N=CN3CCCCCC3)[C@H]2SC1(C)C`, the Potency entry in experiment [1] and in experiment [2] was “inactive” each time.
Take `CC(=O)Oc1c(C)cc(OCC(O)CNC(C)C)c(C)c1C` (centres undefined): the Potency entry in experiment [1] and in experiment [2] was “inactive” in each case.
As to `O=C(COc1ccc(Cl)cc1)OCCNC12CC3CC(CC(C3)C1)C2`, the Potency result in experiment [1] and in experiment [2] was “inactive” each time.
For `CCCCCCCCCCCC[n+]1ccc2ccccc2c1`, the Potency entry in experiment [1] was “inactive”. The Potency in experiment [2] is 89.1 µM (active).
As to `Cc1ccccc1`, the Potency result in experiment [1] and in experiment [2] was “inactive” throughout.
For `O=C(O)CN(CCN(CC(=O)O)CC(=O)O)CC(=O)O`, the Potency result in experiment [1] and in experiment [2] was “inactive” each time.
On to `COC(C(=O)C(O)C(C)O)C1Cc2cc3cc(OC4CC(OC5CC(O)C(O)C(C)O5)C(O)C(C)O4)c(C)c(O)c3c(O)c2C(=O)C1OC1CC(OC2CC(OC3CC(C)(O)C(O)C(C)O3)C(O)C(C)O2)C(O)C(C)O1` (centres undefined), for which the Potency result in experiment [1] and in experiment [2] was “inactive” in each case.
On to `CCCCCCCC(=O)O`, for which the Potency entry in experiment [1] and in experiment [2] was “inactive” in each case. The result in experiment [3] was inactive.
Consider `Nc1c(N=Nc2ccc(-c3ccc(N=Nc4cc(S(=O)(=O)O)c5ccccc5c4N)cc3)cc2)cc(S(=O)(=O)O)c2ccccc12`, for which the Potency result in experiment [1] is “inactive”. For the same molecule, in experiment [2], the Potency is 15.8 µM (active).
For `COC(F)(F)C(Cl)Cl`, in that order: “inactive” and “inactive”.
The like results for `C=C1C(=CC=C2CCC[C@@]3(C)[C@@H]2CC[C@H]3[C@H](C)CCCC(C)C)C[C@@H](O)C[C@@H]1O` were, in that order, “inactive” and 22.4 µM (active).
For `O=S(=O)(O)O`, in that order: “inactive” and “inactive”.
Regarding `CC(C(=O)O)c1ccc(N2Cc3ccccc3C2=O)cc1` (centres undefined), the Potency entry in experiment [1] and in experiment [2] was “inactive” in each case.
With `COCC(=O)Nc1cc(Sc2ccccc2)ccc1N=C(NC(=O)OC)NC(=O)OC`, the Potency result in experiment [1] and in experiment [2] was “inactive” in each case.
For the molecule `CCC(=O)NCCC1CCc2ccc3c(c21)CCO3` (centres undefined), the Potency entry in experiment [1] and in experiment [2] was “inactive” in each case.
`CCCCC(C)(O)C/C=C/[C@H]1[C@H](O)CC(=O)[C@@H]1CCCCCCC(=O)OC` (some centres undefined): the Potency result in experiment [1] and in experiment [2] was “inactive” throughout.
As for `CCN(CC)Cc1cc(Nc2ccnc3cc(Cl)ccc23)ccc1O`, the Potency result in experiment [1] and in experiment [2] was “inactive” throughout.
